# Laboratory results published in PubChem BioAssay (NCI).
# About 83,000 compounds went through this panel and 20% of them were active in at least one assay; those are over-represented in the sample as a whole.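 Interpretation: 100, growth as untreated; towards 0, rising growth inhibition; 0, no net growth; 0 to -100, cell death. Compounds scoring below 10 were considered active.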 A number with no mark means an inactive call. Activity calls are given as the source filed them.
# System: COLO 205 colon
# Test: NCI-60 one-dose screen, 48 h (100 = growth as untreated, 0 = no growth, -100 = all killed)
# Settings: 10 µM unless noted
row,SMILES,growth
1,c1ccc(Oc2c3ccccc3nc3ccccc23)cc1,-10.5% (active)
2,CN(C)c1ccc2c(N(C)C)cc(N(C)C)nc2c1,65%
3,CC(C)N(CCCC#N)C(C)C,110%
4,COc1ccc(-c2csc(NC(=O)Nc3nc(-c4ccc(OC)cc4)cs3)n2)cc1,98.5%
5,CCOC(OCC)C(=O)c1ccccc1,104%
6,CC1CC(C)S(=O)(=O)C1 (stereo unspecified),108%
7,Clc1cccc(Cl)c1C1CSc2ccccc2N=C1c1ccccc1 (stereo unspecified),102%
8,CCOc1ccc(C(=O)O)cc1,105%
9,CCN(CC)CCCC(C)NC(=S)N/N=C(\C)c1ccccn1 (stereo unspecified),28.9%
10,C[n+]1cc2cc3c(cc2c2ccccc21)OCO3,75.6%
11,Cc1cccc2ccccc12,117%
12,Cn1c2ccccc2c2nnc(NCCCCO)nc21,103%
13,Cc1nc(C)c(C(=O)O)cc1C(=O)O,131%
14,C/C(=N\Nc1ccc([N+](=O)[O-])cc1[N+](=O)[O-])c1ccc(Br)cc1,104%
15,CC(=O)OC/C(C)=C\CC(C)COC(C)=O (stereo unspecified),104%
16,CCOc1ccccc1NC(=O)CCl,104%
